p53 reactivation = mutant p53 re-activation in reporter cells; H1299 p53-A138V BP100-luciferase reporter, luminescence, 24 h; Potency, µM (highest dose often 92.2 µM), hits mostly activators; 0.063% of 320,000 active; further: nearly all actives have a fitted effect of over 45% in size
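p53-null H1299 cells stably carrying temperature-sensitive p53-A138V and a BP100-luciferase reporter were pinned with compounds (4-point, 1:5 series) and held 24 hrs at 37 deg C. Luminescence was read 10 min after detection reagent.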
BRCA1 expr up = BRCA1 expression activation; MCF7-BRCA1-FFLuc reporter, luminescence, 48 h; response scale: scaled: vehicle 0%, 10 µM genistein 100%; Potency, µM (series often up to 46.1 µM), actives largely listed as activators; 1.1% of 380,000 active; AID 624202; further: nearly all actives have a fitted effect of over 80% in size
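Quantitative HTS in MCF7 cells stably reporting BRCA1 expression via firefly luciferase. Compound treatment lasts 48 h at 37 °C in phenol-red free MEM. Activation is expressed relative to genistein at 10 microM and DMSO.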
Giardia kill = kills Giardia lamblia; Giardia lamblia trophozoite viability; activity change, % at 7.66 µM, hits read low; 0.15% of 340,000 active; in the data active means activity change below about -80%; inconclusive means between about -30% and that limit;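 further: parasites exposed to compound for two days anaerobically before the ATP read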
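Luminescent ATP signal served as the viability read-out, measured 15-30 min after adding ATP detection reagent to trophozoites that had been incubated with compounds for 48 hrs at 37 deg C anaerobically at 100 cells/well.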
VP16 counter = inhibits Gal4-VP16 luciferase reporter, ROR gamma counter-screen. Drosophila S2 Gal4-VP16 UAS-luciferase, luminescence, 20 h. Potency, µM (titrated, usually from 53.6 µM), most hits filed as inhibitors. 3.5% of 310,000 active;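 further: Gal4-VP16 expression switched on by copper sulfate through the metallothionein promoter; nearly all actives have a fitted effect of over 50% in size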
ELG1 DNA repair = inhibitors of ELG1-dependent DNA repair in HEK293T cells. HEK293T ELG1-luciferase reporter, luminescence, 16 h; DNA damage induced by 5-fluorouridine. Potency, µM (doses to about 46.1 µM), actives largely listed as inhibitors. 2.3% of 330,000 active; further: nearly all actives have a fitted effect of over 55% in size
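DMSO vehicle served as the neutral condition. Each well held 2,000 cells given 5-fluorouridine plus compound; after 16 hr at 37 °C/5% CO2, ONE-Glo was added and luciferase measured 30 min later.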
RORgamma inh = blocks mouse ROR gamma transcriptional activity. P51450. 5.4% of 310,000 active. Potency, µM (doses to about 53.6 µM), most hits filed as inhibitors. Drosophila S2 Gal4-RORgamma UAS-luciferase reporter, 20 h; further: nearly all actives have a fitted effect of over 60% in size
Target sequence (P51450 whole entry, looked up, the tested form may be a part): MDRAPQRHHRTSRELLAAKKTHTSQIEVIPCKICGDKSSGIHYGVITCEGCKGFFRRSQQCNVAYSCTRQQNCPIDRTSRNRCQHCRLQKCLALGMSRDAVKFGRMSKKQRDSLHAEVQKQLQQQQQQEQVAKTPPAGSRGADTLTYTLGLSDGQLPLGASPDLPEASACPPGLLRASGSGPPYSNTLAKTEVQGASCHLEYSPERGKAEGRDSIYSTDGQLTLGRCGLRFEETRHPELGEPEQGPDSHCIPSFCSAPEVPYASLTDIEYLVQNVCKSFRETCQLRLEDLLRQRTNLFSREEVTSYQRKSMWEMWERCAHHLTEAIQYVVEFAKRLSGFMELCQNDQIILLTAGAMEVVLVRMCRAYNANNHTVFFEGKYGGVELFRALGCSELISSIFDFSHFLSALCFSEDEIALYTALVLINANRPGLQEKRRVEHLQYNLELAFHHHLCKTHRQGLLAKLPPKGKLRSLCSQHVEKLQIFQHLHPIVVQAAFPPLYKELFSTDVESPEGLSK
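ROR gamma transcriptional activity was tracked as Gal4-UAS luciferase output in stably transfected Drosophila Schneider cells, with compound added 1 hr before 700 uM copper sulfate induction and a 20 hr ambient-temperature incubation.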
A number is an active result; . = inactive; ? = inconclusive; / = no result shown; [ ] = remark or other dose. In the library only some 7.6% were active in any assay of this set; here they are far more common. Unless noted, the call rests on the fitted dose curve; in most records, active means well fitted curve in the direction sought with a large enough effect; inconclusive means small, poorly fitted or top-dose-only effect, or another doubt; inactive means no such curve, though single readings can be large; an effect the other way counts as inactive or inconclusive.

SMILES	p53 reactivation	BRCA1 expr up	Giardia kill	VP16 counter	ELG1 DNA repair	RORgamma inh
Cc1ccc(-c2cc(-c3ccccc3)nc(N(C)N)n2)cc1	/	.	.	?	.	13µM
CCOC(=O)c1cn2nc(SCc3ccccc3)nc2nc1C	/	11.2µM	.	.	?	?
O=C(NCc1ccccc1)c1ccc(-c2ccccc2F)o1	?	11µM	.	.	?	.
CC(C)(C)OC(=O)CNC(=O)c1[nH]cnc1C(=O)N[C@@H](Cc1ccccc1)C(=O)OC(C)(C)C	.	.	.	13µM	?	?
Oc1ccc(/C=N/Nc2cc(N3CCOCC3)nc(N3CCOCC3)n2)cc1	/	.	.	/	/	/
O=C(c1c[nH]c(C(=O)C(Cl)(Cl)Cl)c1)c1ccccc1Br	.	.	.	?	.	.
O=C1N[C@@H](Cc2ccccc2)COC(=O)[C@@H](Cc2ccc(F)cc2)CC/C=C/C[C@@H]1CC(=O)N(CCO)Cc1ccccc1	.	.	.	/	?	/
Cc1ccc(C)c(S(=O)(=O)N2CCCCC2CCNC(=O)C(=O)NCCc2ccco2)c1 (configuration not stated)	.	.	.	/	?	/
C/C(=N/NC(=O)c1cccs1)c1cccs1	.	3.5µM	.	.	?	?
COc1ccc(N2CCN(C(=O)c3cc4cc5ccc(Cl)cc5nc4o3)CC2)cc1	/	.	/	/	/	/
O=C(CCN1C(=O)/C(=C\c2ccccc2)SC1=S)N1CCOCC1	?	.	.	.	.	.
N#Cc1ccccc1Cn1cc(/C=C/[N+](=O)[O-])c2ccccc21	.	.	.	20µM	21µM	?
O=C(NNc1nc2ccccc2o1)c1ccccc1	.	.	.	?	?	?
Cc1ccc(C)c(NC(=O)CCC(=O)N/N=C/c2ccc[nH]2)c1	?	.	.	.	.	.
Cc1[nH]c(=S)[nH]c(=O)c1Cc1ccc(OCC(C)C)cc1	.	.	.	.	.	.
O=C(NC1=NCCS1)c1ccccc1	/	.	.	.	?	.
COc1ccc(C(=O)NC(C(=O)N2CCN(C/C=C/c3ccccc3)CC2)C(C)C)cc1 (configuration not stated)	/	.	/	/	/	/
CCOC(=O)C(Sc1ncn[nH]1)c1ccccc1 (configuration not stated)	.	.	.	.	.	.
COc1ccc(Nc2nc(-c3cccnc3)cs2)c(OC)c1	.	11.2µM	.	.	?	?
COc1ccc(NC(=O)c2nc[nH]c2C(=O)N[C@@H](CC(C)C)C(=O)OC(C)(C)C)cc1	.	.	.	16µM	?	5.6µM
O=C(NC(c1ccccc1)c1ccc2ccccc2n1)C1CCN(Cc2cccc(C(F)(F)F)c2)CC1 (configuration not stated)	/	.	/	/	/	/
Cc1ccc(C(=O)Nc2ccc3c(c2)OCCO3)c(Cl)c1	.	?	-83	5µM	?	7.9µM
COc1ccc(CCN2C(=O)CS/C2=N/NC(=O)c2ccccc2F)cc1OC	.	.	.	.	.	.
COc1cccc(/C=C/C(=O)c2ccc3c(c2)OCCO3)c1OC	/	.	?	?	?	11.2µM
COc1cccc(-c2c(C(=O)N/N=C/c3ccc(C)o3)nnn2-c2nonc2N)c1	.	.	.	?	.	10µM
SMILES	p53 reactivation	BRCA1 expr up	Giardia kill	VP16 counter	ELG1 DNA repair	RORgamma inh
CCn1c(SCC(=O)N/N=C/C=C\c2ccco2)nc2ccccc21	.	.	.	?	.	?
CC(=O)Nc1ccc(NC(=O)CCCSc2nc3ccccc3s2)cc1	.	.	.	5µM	.	7.1µM
Cn1c(SCC(=O)N2CCOCC2)nc2sc3c(c2c1=O)CCCC3	.	.	.	.	.	.
CCOC(=O)c1c(C)[nH]c(N=Nc2ccc(OC)cc2)c1C	.	6.3µM	.	.	?	.
COc1cc(/C=C2\NC(=S)N(C)C2=O)ccc1OCc1ccccc1F	.	.	.	?	.	11.2µM
CC(C)(C)OC(=O)N1CC(O)CC1C(=O)OCC(=O)c1ccc(-c2ccccc2)cc1 (configuration not stated)	.	.	.	.	.	.
Cc1cccc(-n2cc[nH]c2=S)c1	.	.	.	?	.	7.94µM
COc1ccc(-c2c(C(=O)c3ccccc3)[nH]c(N)c2C(=O)c2ccccc2)cc1OC	/	.	/	/	/	/
CN(Cc1ccccc1)C(=O)c1[nH]cnc1C(=O)Nc1ccon1	.	.	.	/	.	/
Fc1ccc(NC(=S)NC2CCCCC2)c(F)c1F	?	.	.	7.1µM	?	8.9µM
COc1ccc(N2C(=O)CC(Sc3nc4ccccc4s3)C2=O)cc1 (configuration not stated)	.	.	.	?	.	5.01µM
COc1ccc(C(C)(O)c2nc(-c3cccc(C#N)c3)cs2)cc1 (configuration not stated)	/	.	/	/	/	/
c1ccc(Cn2c(-c3ccccc3)nc3nc4ccccc4nc32)cc1	.	.	.	.	21µM	.
CCSc1nnc(NC(=O)C2Cc3ccccc3CN2C(=O)c2ccco2)s1 (configuration not stated)	.	.	.	?	.	10µM
COCCCNC(=O)C[C@H]1C[C@H](C(=O)N2CCCCC2)[C@@]2(C)c3[nH]c4cc(-c5ccco5)ccc4c3CCN2C1=O	.	.	.	/	.	/
O=C(C1=C(O)C(=O)N(CC2CCCO2)C1c1ccccc1[N+](=O)[O-])c1ccco1 (configuration not stated)	.	.	.	.	?	.
COc1cc2cnc(-c3ccccc3)c(-c3ccc(C#N)cc3)c2cc1OC	.	.	.	/	23.1µM	/
COc1ccccc1C1CC(c2ccc(C)cc2)Nc2ncnn21 (configuration not stated)	?	.	.	.	.	.
CC1CCCN(S(=O)(=O)c2ccc(C(=O)Nc3sc4c(c3C(N)=O)CCN(C)C4)cc2)C1 (configuration not stated)	.	.	.	?	.	?
O=c1c2ccccc2nc(/C=C/c2ccc([N+](=O)[O-])o2)n1CCCO	.	.	-88	7.1µM	15µM	8.9µM
COc1ccccc1CCc1nnc(CCC(=O)NC(C)Cc2cccnc2)o1 (configuration not stated)	.	.	.	.	.	.
CCc1nc2ccc(C(=O)NCCc3ccc(OC)c(OC)c3)cc2nc1CC	.	.	.	.	.	.

Source: PubChem BioAssay (National Center for Advancing Translational Sciences (NCATS))
